PubChem BioAssay (NCI)
The panel holds about 79,000 compounds, 15% with a hit somewhere; the sample as a whole holds those more often. Activity calls are given as the source filed them. Cut-off read from the data, not from the text of the source: active = growth inhibition above about 70%; inactive = the rest.

Experiments:
[1] = NCI Yeast Anticancer Drug Screen. Data for the rad50EPP+ strain (AID 151);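 note: 0% = growth of vehicle-treated control cultures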; settings: S. cerevisiae rad50 mutant strain, active compounds read high
In short: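 rad50EPP+ yeast treated with test compounds. Readout: growth vs vehicle control.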

[2] = NCI Yeast Anticancer Drug Screen. Data for the mgt1 strain (AID 153); settings: S. cerevisiae mgt1 mutant growth inhibition, active compounds read high
In short: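 Growth inhibition relative to vehicle controls was scored for the mgt1 yeast strain after compound exposure.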

[3] = NCI Yeast Anticancer Drug Screen. Data for the rad50 strain (AID 155);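 note: 0% = growth of vehicle-only cultures of the same strain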; settings: S. cerevisiae rad50 strain growth inhibition, active compounds read high
In short: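 Inhibition values express reduced yeast growth in compound-treated cultures relative to vehicle-treated controls.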

[4] = NCI Yeast Anticancer Drug Screen. Data for the mec2-1 strain (AID 157); settings: S. cerevisiae mec2-1 strain, active compounds read high
In short: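 Growth inhibition is read against vehicle-treated controls after compound exposure of the mec2-1 yeast strain, which is defective in DNA damage repair or cell cycle control.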

[5] = NCI Yeast Anticancer Drug Screen. Data for the rad14 strain (AID 159);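 note: 0% = growth of vehicle-treated control cultures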; settings: S. cerevisiae rad14 strain growth inhibition, active compounds read high
In short: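 A mutant yeast strain defective in DNA damage repair is treated with compound; inhibition of its growth is scored against untreated, vehicle-exposed cultures.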

[6] = NCI Yeast Anticancer Drug Screen. Data for the sgs1 mgt1 strain (AID 161);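 note: 0% = growth of cultures given vehicle only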; settings: S. cerevisiae sgs1 mgt1 strain, active compounds read high
In short: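 Compounds are added to genetically altered yeast, and growth is compared with cultures given vehicle alone to give percent inhibition.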

[7] = NCI Yeast Anticancer Drug Screen. Data for the CLN2oe strain (AID 163);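 note: 0% = growth of vehicle-only control cultures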; settings: S. cerevisiae CLN2oe strain, active compounds read high
In short: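 Compound-treated yeast; growth vs vehicle ctrl = % inhibition. Genetically altered strain (cell-cycle control).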

[8] = NCI Yeast Anticancer Drug Screen. Data for the cln2 rad14 strain (AID 165);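 note: 0% = growth equal to vehicle treated cultures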; settings: S. cerevisiae cln2 rad14 strain, active compounds read high
In short: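 Growth inhibition, relative to vehicle-treated controls, is the read-out. The test organism is a yeast strain with defined genetic alterations, cln2 rad14.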

[9] = NCI Yeast Anticancer Drug Screen. Data for the bub3 strain (AID 167); settings: S. cerevisiae bub3 mutant strain, active compounds read high
In short: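 Steps: expose the mutant yeast strain to compound; grow alongside vehicle-treated cultures; measure growth; express inhibition against the vehicle cultures.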

[10] = NCI Yeast Anticancer Drug Screen. Data for the wt2 strain (AID 169);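 note: 0% = growth of vehicle-treated yeast cultures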; settings: S. cerevisiae wt2 strain growth inhibition, active compounds read high
In short: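 Compound exposure of yeast; growth compared with vehicle controls; inhibition reported.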

[11] = NCI Yeast Anticancer Drug Screen. Data for the mlh1 strain (AID 171);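 note: 0% = growth of vehicle-treated control cultures of the same strain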; settings: S. cerevisiae mlh1 strain growth inhibition, active compounds read high
In short: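 Compounds are applied to a genetically altered yeast strain, and its growth is compared with that of vehicle-treated cultures to give percent inhibition.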

[12] = NCI Yeast Anticancer Drug Screen. Data for the sgs1 strain (AID 173);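 note: 0% = growth of vehicle-only control cultures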; settings: S. cerevisiae sgs1 mutant, active compounds read high
In short: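 Compounds applied to genetically altered yeast; growth compared with vehicle-treated cultures to give % inhibition.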

[13] = NCI Yeast Anticancer Drug Screen. Data for the mlh1 rad18 strain (AID 175); settings: S. cerevisiae mlh1 rad18 strain growth inhibition, active compounds read high
In short: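 Cells of a genetically altered yeast strain, deficient in DNA damage repair, were treated with compound. Their growth was then compared with that of vehicle-treated cultures to give inhibition.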

[14] = NCI Yeast Anticancer Drug Screen. Data for the rad18 strain (AID 177); settings: S. cerevisiae rad18 mutant growth inhibition, active compounds read high
In short: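 Compounds are applied to a repair-deficient yeast strain, and growth is compared with that of vehicle-treated cultures to give percent inhibition.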

[15] = at 5.0 µM (retest, dose inferred, filed as 0.5)
[16] = at 50.0 µM (retest, dose inferred, filed as 5.0)

Measured: growth inhibition

CCOC(=O)c1[nH]c2cccc3c2c1CC(Br)C3=O (stereo not drawn)
inactive: [1]; at 1.2 µM -31% | [1]; at 3.7 µM -1% | [1]; at 11.0 µM -12% | [1]; at 33.0 µM 34% | [1]; at 100.0 µM 62% | [2]; at 1.2 µM -33% | [2]; at 3.7 µM 0% | [2]; at 11.0 µM -4% | [2]; at 33.0 µM 67% | [3]; at 1.2 µM -15% | [3]; at 3.7 µM -34% | [3]; [15] 45% | [3]; at 11.0 µM -12% | [3]; at 33.0 µM 57% | [4]; at 1.2 µM -6% | [4]; at 3.7 µM 3% | [4]; [15] 46% | [4]; at 11.0 µM 14% | [5]; at 1.2 µM 0% | [5]; at 3.7 µM -8% | [5]; at 11.0 µM -9% | [5]; at 33.0 µM 4% | [5]; at 100.0 µM 58% | [6]; [15] 66% | [7]; at 1.2 µM -48% | [7]; at 3.7 µM -44% | [7]; at 11.0 µM -69% | [7]; at 33.0 µM -39% | [7]; at 100.0 µM 67% | [8]; [15] 6% | [8]; [16] 60% | [8]; at 50.0 µM 50.6% | [9]; at 1.2 µM -46% | [9]; at 3.7 µM -39% | [9]; [15] 56% | [9]; at 11.0 µM -29% | [9]; at 33.0 µM 32% | [10]; at 1.2 µM -28% | [10]; at 3.7 µM 2% | [11]; at 1.2 µM -27% | [11]; at 3.7 µM -19% | [11]; at 11.0 µM -11% | [11]; at 33.0 µM 53% | [12]; at 1.2 µM -8% | [12]; at 3.7 µM 14% | [12]; at 11.0 µM 27% | [12]; at 33.0 µM 68% | [14]; at 1.2 µM -39% | [14]; at 3.7 µM -22% | [14]; at 11.0 µM 2%
active: [2]; at 100.0 µM 88% | [3]; [16] 92% | [3]; at 50.0 µM 89.8% | [3]; at 100.0 µM 76% | [4]; at 33.0 µM 80% | [4]; [16] 96% | [4]; at 50.0 µM 91.3% | [4]; at 100.0 µM 87% | [6]; [16] 96% | [6]; at 50.0 µM 83.3% | [9]; [16] 93% | [9]; at 50.0 µM 76% | [9]; at 100.0 µM 78% | [10]; at 11.0 µM 81% | [10]; at 33.0 µM 97% | [10]; at 100.0 µM 97% | [11]; at 100.0 µM 83% | [12]; at 100.0 µM 80% | [13]; [15] 82% | [13]; [16] 96% | [13]; at 50.0 µM 89.4% | [14]; at 33.0 µM 74% | [14]; at 100.0 µM 89%

NCC(O)CSCc1ccc(Cl)cc1 (stereo not drawn)
inactive: [1]; at 1.2 µM -3% | [1]; at 3.7 µM -4% | [1]; at 11.0 µM 1% | [1]; at 33.0 µM -5% | [1]; at 100.0 µM -2% | [2]; at 1.2 µM -4% | [2]; at 3.7 µM -2% | [2]; at 11.0 µM -2% | [2]; at 33.0 µM 0% | [2]; at 100.0 µM 7% | [3]; at 1.2 µM -2% | [3]; at 3.7 µM 2% | [3]; [15] 5% | [3]; at 11.0 µM 2% | [3]; at 33.0 µM 7% | [3]; [16] 5% | [3]; at 50.0 µM 0.9% | [3]; at 100.0 µM 17% | [4]; at 1.2 µM -3% | [4]; at 3.7 µM -2% | [4]; [15] -14% | [4]; at 11.0 µM -2% | [4]; at 33.0 µM -2% | [4]; [16] 5% | [4]; at 50.0 µM 25.1% | [4]; at 100.0 µM 3% | [5]; at 1.2 µM -2% | [5]; at 3.7 µM -2% | [5]; at 11.0 µM 3% | [5]; at 33.0 µM 7%
